Bioassay records from PubChem BioAssay.
CCT modulator: modulators of cytosolic chaperonin (CCT/TRiC) activity; AID 651819; activity change, % (no concentration beside the values), hits read low; purified chaperonin ATPase assay, HTRF ADP detection, 30 min; 360,000 compounds, 0.3% hits; in the data active = activity change below about -30%; also: % is scaled to controls: 0 for no effect and ±100 for the full control effect
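TRiC (40 or 20 nM final, by batch activity) in 30 mM Tris pH 7.4, 100 mM KCl, 5 mM MgCl2, 1 mM DTT was treated with compound at 76 uM single dose, then 10 uM ATP, 30 min at 37 °C. ADP was read by HTRF Transcreener.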
aSyn yeast inh: inhibitors of alpha-synuclein toxicity in yeast; Potency, µM (highest dose often 46.1 µM), inactives show at the top dose growth rescue (activation), actives largely listed as activators; 370,000 compounds, 0.14% hits; Yeast expressing alpha-synuclein, growth rescue, BacTiter-Glo, 24 h; AID 652106; also: potency is read from the fitted curve at half-maximal effect; % of control where 0% means no effect; nearly all actives have a fitted effect of over 65% in size
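Galactose-induced alpha-syn yeast (OD600=0.02, raffinose-pregrown) + pinned cpd, 24 hr, 30 deg C; growth by BacTiter-Glo luminescence. Growth restoration scores as activation.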
MmCpn inh: inhibitors of Methanococcus maripaludis chaperonin TRiC (MmCpn). purified Mm-Cpn ATPase, ADP Transcreener TR-FRET. Potency, µM (series often up to 76.9 µM), inactives show top-dose activity, negative = inhibition, actives largely listed as inhibitors. 330,000 compounds, 0.031% hits. AID 504842; also: potency is read from the fitted curve at half-maximal effect; % is scaled to controls: 0 for no effect and ±100 for the full control effect; nearly all actives have a fitted effect of over 80% in size
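Purified archaeal Mm-CPN (25nM final) preincubated 10 min at 37degC with compound, then 10uM ATP for 30 min at 37degC; ADP measured by HTRF Transcreener TR-FRET; buffer 30 mM TRIS pH 7.4, 100mM KCl, 5mM MgCl2, 1mM DTT.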
Abeta rescue: A-beta toxicity reversal in yeast; Potency, µM (series often up to 46.1 µM), hits mostly activators; AID 1347071; 410,000 compounds, 0.063% hits; yeast expressing A-beta42, growth rescue, OD600, 48 h; response scale: 0% DMSO, 100% iron-clioquinol control; also: potency is read from the fitted curve at half-maximal effect; nearly all actives have a fitted effect of over 55% in size
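Growth rescue measured by 600 nm absorbance after 48 h yeast culture at 30 C with compound. Values normalized between DMSO and an equimolar ferric chloride plus clioquinol control.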
FUS suppressor: rescues growth of FUS-expressing yeast | S. cerevisiae FUS-expressing, growth rescue, OD600, 24 h | Potency, µM (series often up to 76.6 µM), hits mostly activators | 390,000 compounds, 0.24% hits | AID 1347120;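 also: potency is read from the fitted curve at half-maximal effect; plate controls were DMSO vehicle for no effect and reference control for full effect; nearly all actives have a fitted effect of over 55% in size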
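Quantitative HTS measuring growth restoration of FUS-toxic yeast. Galactose-induced cells (OD 0.005) were exposed 24hr at 30C to compounds at several concentrations, then absorbance at 600 nm was recorded.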
TDP-43 yeast inh: rescues yeast growth from TDP-43 toxicity. TDP-43 expressing yeast growth rescue, BacTiter-Glo, 24 h. Potency, µM (titrated, usually from 46.1 µM), without a hit: top-dose growth rescue (activation), hits mostly activators. 410,000 compounds, 1.8% hits. AID 652104; also: potency is read from the fitted curve at half-maximal effect; % of control where 0% means no effect; nearly all actives have a fitted effect of over 50% in size
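Luminescence from BacTiter-Glo reports growth of TDP-43-expressing yeast after 24 hr at 30 deg C with compound. Cells were raffinose-pregrown to mid-log, then seeded in galactose medium at OD600=0.02.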
* hit, by the source's call. Hits are enriched below; roughly 2.3% of the tested compounds scored in any of these assays. Unless noted, calls follow the shape of the dose curve; as a rule, active = well fitted curve in the direction sought with a large enough effect; inconclusive = small, poorly fitted or top-dose-only effect, or another doubt; inactive = no such curve, though single readings can be large; an effect the other way counts as inactive or inconclusive.

What do the screens show for `Cc1cc2ccccc2n1CCNC(=O)c1cccc(Cl)c1`?
Abeta rescue: inactive; FUS suppressor: inactive; TDP-43 yeast inh: 14µM*

What do the screens show for `O=C(O)/C=C/C(=O)Nc1cccc2c1-c1ccccc1C2=O`?
CCT modulator: 0; aSyn yeast inh: -14%; Abeta rescue: inactive; TDP-43 yeast inh: 20µM*

Results for O=C(CSc1nnc(SCc2cccc3ccccc23)s1)c1ccc2c(c1)OCO2 ?
CCT modulator: -27; aSyn yeast inh: -2%; MmCpn inh: 45µM*; Abeta rescue: inactive; TDP-43 yeast inh: 16%

How did CCCCCCCCN1C(=O)[C@H](CC(=O)N2CCCC2)C[C@@]2(C(=O)OC)CCCCC=C12 do in these assays?
CCT modulator: -1; aSyn yeast inh: 25%; Abeta rescue: inconclusive; FUS suppressor: 6.3µM*; TDP-43 yeast inh: 14%

What do the screens show for `COc1ccc(CNCCCC(=O)Nc2c(Cl)ccc(C)c2Cl)cc1OC`?
CCT modulator: -48*; aSyn yeast inh: -6%; MmCpn inh: 0%; Abeta rescue: inactive; FUS suppressor: inactive; TDP-43 yeast inh: -27%

How did COc1cccc(C(=O)OCn2nnc3ccccc3c2=O)c1OC do in these assays?
CCT modulator: -3; aSyn yeast inh: -3%; MmCpn inh: 2%; Abeta rescue: inactive; FUS suppressor: inactive; TDP-43 yeast inh: inconclusive

What do the screens show for `O=C(c1cc2ccccc2[nH]1)c1cc2cc(O)ccc2[nH]1`?
aSyn yeast inh: -3%

How did CCCNC(=O)CNC(=O)c1ccccc1OCC(=O)Nc1ccc(Br)cc1 do in these assays?
aSyn yeast inh: 8%

Results for Clc1cccc2sc(N3CCCC3)nc12 ?
CCT modulator: -2; aSyn yeast inh: 2%; MmCpn inh: 0%; Abeta rescue: inactive; FUS suppressor: inactive; TDP-43 yeast inh: 13µM*

How did CN(Cc1ccccc1)C(=O)c1oc(=O)c2ccccc2c1-c1ccccc1 do in these assays?
CCT modulator: 1; aSyn yeast inh: 5%; MmCpn inh: 1%; Abeta rescue: inactive; TDP-43 yeast inh: 14µM*

How did CCSc1ncc(Cl)c(C(=O)N2CCN(c3ccc(OC)cc3)CC2)n1 do in these assays?
Abeta rescue: inactive; FUS suppressor: inactive; TDP-43 yeast inh: 0%

How did Cc1nc2ccccc2cc1OCc1ccc(Cl)cc1 do in these assays?
CCT modulator: -1; aSyn yeast inh: -17%; MmCpn inh: 0%; Abeta rescue: inactive; FUS suppressor: inactive; TDP-43 yeast inh: inconclusive

Results for Cn1c(=S)[nH]c2cc(C(=O)N3CCN(Cc4cccs4)CC3)ccc2c1=O ?
aSyn yeast inh: -1%

Results for Cc1cc(C)nc(Sc2ncnc3sc4c(c23)CCC4)n1 ?
CCT modulator: 0; aSyn yeast inh: 0%; MmCpn inh: -1%; Abeta rescue: inactive; FUS suppressor: inactive; TDP-43 yeast inh: 20µM*

Results for c1ccc(OCc2nn3c(-c4ccncc4)nnc3s2)cc1 ?
CCT modulator: 1; aSyn yeast inh: 7%; MmCpn inh: -4%; Abeta rescue: inactive; FUS suppressor: inactive; TDP-43 yeast inh: -15%

How did CCCCCCCCN1C(=O)[C@H](CC(=O)N2CCSCC2)C[C@@]2(C(=O)OCC)CCCC=C12 do in these assays?
CCT modulator: -1; aSyn yeast inh: -22%; Abeta rescue: inactive; FUS suppressor: inconclusive; TDP-43 yeast inh: 24%
